According to PubChem BioAssay (NCATS):
Values joined by “and” are separate entries in the source; they are usually repeats but may differ in a detail not shown here. Equal values may be shown once. Inconclusive results are not listed. Entries that show only a call come without a potency. Active and inactive are the calls of the source. Calls follow the shape of the full dose curve. Peptide text beside a SMILES is read from it.

Experiments:
[1] = Confirmatory qHTS to identify inhibitors of SARS-CoV-2 cell entry (AID 1645844); also: nearly all actives have a fitted effect of over 45% in size
Summary of the method: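 HEK293-ACE2, overnight seeding; cpd 1 h, 37C/5% CO2; + SARS-CoV-2-S MLV PP (Wuhan-Hu-1, ΔC19); 48 h; Bright-Glo luminescence. Data normalised to S PP and bald PP wells.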

[2] = Cytotoxicity counterscreen for inhibitors of SARS-CoV-2 cell entry (AID 1645845); details: outcome: dose series up to 57.1 µM unless noted; also: nearly all actives have a fitted effect of over 50% in size
Summary of the method: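 Counterscreen run in the same HEK293-ACE2 line as the pseudotyped-particle entry assay, without particles. Viability after 48 h at 37 C was read as ATP luminescence, scaled between cell-containing and cell-free wells.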

[3] = VSVG counterscreen qHTS to identify inhibitors of SARS-CoV-2 cell entry (AID 1645847); also: nearly all actives have a fitted effect of over 65% in size
Summary of the method: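 Counterscreen using VSV-G (not spike) pseudotyped MLV particles on ACE2-expressing Expi293F cells after 1 h compound preincubation; infection ran 48 h at 37 °C. Data normalized to VSV-G PP and bald-PP wells.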

[4] = Primary qHTS to identify inhibitors of SARS-CoV-2 cell entry (AID 1645846); details: SARS-CoV-2 pseudovirus cell entry assay, luminescence; activity change, negative = inhibition: at 57.1 µM (top of the series) unless noted; also: nearly all actives have a fitted effect of over 45% in size
Summary of the method: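 Data are normalized to wells receiving SARS-CoV-2-S pseudoparticles and those given bald particles. Entry signal was luciferase luminescence in stable hACE2 Expi293F cells, 48 hr post-infection, after 1 hr compound pretreatment.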

[5] = S16 Schwann cell PMP22 intronic element beta-lactamase assay (AID 624044); details: S16 rat Schwann cells, PMP22 element beta-lactamase FRET, 24 h; ratio activity, negative = inhibition: at 38.3 µM (top of the series) unless noted; also: nearly all actives have a fitted effect of over 15% in size
Summary of the method: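 Beta-lactamase reporter under a PMP22 intronic regulatory element in stable S16 rat Schwann cells; 24 h compound exposure. 460 nm blue signal normalized between DMSO (0%) and potassium clavulanate, with 535 nm FRET tracking viability; curves classed by r2 and response.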
Potency is read from the fitted curve at half-maximal effect.

CCc1cnn2c(NCc3ccc[n+]([O-])c3)cc(N3CCCC[C@H]3CCO)nc12
Potency [1]: 0.0541 µM (active)
Potency [2]: inactive
Potency [3]: 0.0341 µM (active)

COc1cc(F)ccc1-c1ncnc(Nc2cccc(CS(C)(=N)=O)c2)n1 (stereo unspecified)
Potency [1]: 3.83 µM (active)
Potency [3]: 4.29 µM (active)

N#Cc1cccnc1N1CCN(C(=O)c2cccc(Cc3n[nH]c(=O)c4ccccc34)c2)CC1
Potency [1]: 0.0681 µM (active)
Potency [3]: 0.0607 µM (active)

COc1ccc2[nH]c3c(c2c1)CCN[C@]31CS[C@@H]2c3c(OC(C)=O)c(C)c4c(c3[C@H](COC1=O)N1[C@@H]2[C@H]2c3c(cc(C)c(OC)c3O)C[C@@H]([C@@H]1O)N2C)OCO4
Potency [1]: 0.0044 µM (active)
Potency [4]: 0.631 µM (active)
Potency [3]: 0.0035 µM (active)

COc1ccc(S(=O)(=O)N2CCc3cccc(-c4ccncc4)c32)cc1
Potency [1]: 0.961 µM (active)
Potency [3]: 1.52 µM (active)

CNC(=O)c1cccc(-c2ccc3c(N4CCOC[C@@H]4C)nc(N4CCOC[C@@H]4C)nc3n2)c1
Potency [1]: 2.41 µM (active)
Potency [3]: 2.71 µM (active)

Cc1nnc(C[C@@H]2C=C(c3ccc(Cl)cc3)c3ccccc3-n3c(C)nnc32)o1
Potency [1]: inactive
Potency [3]: 9.61 µM (active)

CN[C@H]1CN(c2ccc3c(=O)c(C(=O)O)cn(-c4nccs4)c3n2)C[C@@H]1OC
Potency [1]: 0.555 µM (active)
Potency [3]: 0.622 µM (active)

O=C(CCCCCCC(=O)N/N=C/c1ccc(N(c2ccccc2)c2ccccc2)cc1)NO
Potency [1]: 8.79 µM (active)
Potency [4]: 3.16 µM (active)
Potency [3]: 7.84 µM (active)

O=c1c(-n2ccnn2)c[nH]n1-c1cc(N2CCOCC2)ncn1
Potency [1]: 4.82 µM (active)
Potency [4]: 7.08 µM (active)
Potency [3]: 21.5 µM (active)

C[C@@]12C(=O)OC(=O)[C@]1(C)[C@H]1CC[C@@H]2O1
Potency [5]: 3.37 µM (active)
Potency [1]: 4.82 µM (active)
Potency [4]: 8.91 µM (active)
Potency [3]: 3.04 µM (active)

C=CC(=O)Nc1cccc(Nc2nc(Nc3ccc(OCCOC)cc3)ncc2F)c1
Potency [1]: 6.81 µM (active)
Potency [2]: inactive
Potency [3]: 4.82 µM (active)

CN1C(=O)[C@@H](NC(=O)c2cc(Cc3ccccc3)on2)COc2ccccc21
Potency [1]: inactive
Potency [3]: inactive

CCc1cc(C(N)=O)ccc1-n1nc(C(C)C)c2c(-n3cnc(-c4cnn(C)c4)c3)ccnc21
Potency [1]: 10.8 µM (active)
Potency [3]: 3.04 µM (active)

Cn1cc(C2=C(c3cn(C)c4cc([N+](=O)[O-])ccc34)C(=O)NC2=O)c2ccccc21
Potency [1]: 1.71 µM (active)
Potency [3]: 1.08 µM (active)

C=CC(=O)Nc1cccc(Nc2nc(Nc3ccc(N4CCN(C(C)=O)CC4)cc3OC)ncc2C(F)(F)F)c1
Potency [2]: 31.6 µM (active)

CCn1c(=O)c(-c2ccc(-c3cncs3)cc2Cl)cc2cnc(Nc3ccc(N4CCN(C)CC4)cc3)nc21
Potency [2]: inactive

Cc1cc(F)c(C(=O)Nc2cccc(-c3nncn3C(C)C)n2)cc1-n1cnc(C2CC2)c1
Potency [2]: 31.6 µM (active)

Cc1sc2c(c1C)C(c1ccc(Cl)cc1)=N[C@@H](CC(=O)Nc1ccc(OCCOCCOCCOCCNc3cccc4c3C(=O)N(C3CCC(=O)NC3=O)C4=O)cc1)c1nnc(C)n1-2 (stereo partly specified)
Potency [2]: inactive

Cc1nnn(C)c1-c1cnc2c3ccc(C(C)(C)O)cc3n([C@H](c3ccccc3)C3CCOCC3)c2c1
Potency [2]: inactive

Cc1noc2c1-c1ccccc1C(c1ccc(Cl)cc1)=N[C@H]2CC(N)=O
Potency [2]: inactive

NC[C@@](O)(c1ccc(Cl)cc1)c1ccc(-c2cn[nH]c2)cc1
Potency [2]: 28.2 µM (active)

COc1ccc(C(=O)N2CCN(C(=O)/C=C/c3ccc(Br)cc3)CC2)cc1
Potency [2]: inactive

Cc1ccc(Nc2ncc3c(n2)N(C)C(=O)N(c2cc(NC(=O)c4cccc(C(F)(F)F)c4)ccc2C)C3)cn1
Potency [2]: inactive

O=C(O)CC(C(=O)O)n1c(O)c(C2=c3cc(Br)ccc3=NC2=O)sc1=S (stereo unspecified)
Potency [2]: inactive

O=C(O)/C(S)=C/c1ccc(I)cc1
Potency [2]: inactive

Cc1cc(I)ccc1Nc1c(C(=O)NOCC2CC2)cc(F)c(F)c1F
Potency [2]: 17.8 µM (active)

CN[C@@H](C)C(=O)N[C@H](C(=O)N1CCC[C@H]1C(=O)Nc1snnc1-c1ccccc1)C1CCCCC1
Potency [2]: inactive

O=C(Nc1cnccc1Cl)N1CCN(Cc2ccc3c(c2)OC(F)(F)O3)CC1
Potency [2]: inactive

C=CC(=O)N1CCC[C@H](n2c(=O)n(-c3ccc(Oc4ccccc4)cc3)c3c(N)ncnc32)C1
Potency [2]: inactive

COc1ncc(-c2ccc3c(Nc4cc(Oc5cc(F)cc(F)c5)cc(C(=O)O)c4)c(S(=O)(=O)NC4CC4)cnc3c2)c(OC)n1
Potency [2]: inactive

CC(C)(O)[C@H]1CC[C@@](C)([C@H]2[C@@H](O)C[C@@]3(C)[C@@H]4C[C@H](O[C@@H]5O[C@H](CO)[C@@H](O)[C@H](O)[C@H]5O)[C@H]5C(C)(C)[C@@H](O[C@@H]6OC[C@@H](O)[C@H](O)[C@H]6O)CC[C@@]56C[C@@]46CC[C@]23C)O1
Potency [2]: inactive

CCC1CCCCN1C(=O)n1ncc(C(O)(c2ccccc2)c2ccccc2)n1 (stereo unspecified)
Potency [2]: 11.2 µM (active)

C=CC(=O)N1CCC(C2CCNc3c(C(N)=O)c(-c4ccc(Oc5ccccc5)cc4)nn32)CC1 (stereo unspecified)
Potency [2]: inactive

Cc1cc(C)c(CNC(=O)c2cc(-c3ccc(CN4CCOCC4)cc3)cc3c2cnn3C2CCCC2)c(=O)[nH]1
Potency [2]: inactive

CCCC(CCC)C(=O)Nc1ccn([C@@H]2O[C@H](CO)[C@@H](O)C2(F)F)c(=O)n1
Potency [2]: inactive

Cc1ccc(C(=O)Nc2ccc(Oc3cc4cnn(C)c4cc3-c3cn[nH]c3)c(F)c2)c(=O)n1-c1ccc(F)cc1
Potency [2]: inactive

CCOc1cc(C(C)(C)C)ccc1C1=N[C@@](C)(c2ccc(Cl)cc2)[C@@](C)(c2ccc(Cl)cc2)N1C(=O)N1CCN(CC(=O)N2CCOCC2)CC1
Potency [2]: inactive

COc1cc2ncnc(Nc3ccc(O)c(Br)c3)c2cc1OC
Potency [2]: inactive

CCCc1cc(C)[nH]c(=O)c1CNC(=O)c1cc(-c2ccc(N3CCN(C(C)C)CC3)nc2)cc2c1cnn2C(C)C
Potency [2]: inactive

CC(C)NCCCn1c(Sc2cc(Cl)cc(Cl)c2)nc2c(N)ncnc21
Potency [2]: inactive

CCNC(=O)Nc1ccc(Oc2ncnc(N)c2/C=N/OC)cc1Cl
Potency [2]: inactive

CC(=O)N1c2ccc(-c3ccc(C(=O)O)cc3)cc2[C@H](Nc2ccc(Cl)cc2)C[C@@H]1C
Potency [2]: inactive

CCc1ccc2nc(Nc3cc(Cc4ccccc4)nc(NC4CCC(O)CC4)n3)sc2c1 (stereo unspecified)
Potency [2]: inactive

CO[C@H]1/C=C/O[C@@]2(C)Oc3c(C)c(O)c4c(O)c(c5c(nc6cc(C)ccn65)c4c3C2=O)NC(=O)/C(C)=C\C=C\[C@H](C)[C@H](O)[C@@H](C)[C@@H](O)[C@@H](C)[C@H](OC(C)=O)[C@@H]1C
Potency [2]: inactive

CCNC(=O)Nc1ncc(-c2cc(-c3c(C)cc(OC)cc3C)nc(-c3cnccn3)n2)s1
Potency [2]: inactive

COc1ccc2c(c1)C(c1ccc(F)cc1)=C(CN1CCCC1)CO2
Potency [2]: inactive

Cc1c(F)cc(C(=O)NC2CC2)cc1-c1c(F)cn2c(C(C)(C)C)nnc2c1F
Potency [2]: inactive

CC(C)(C)S(=O)(=O)c1ccc2nccc(Nc3n[nH]c4ccc(F)cc34)c2c1
Potency [2]: inactive

Cn1ncnc1[C@H]1c2n[nH]c(=O)c3cc(F)cc(c23)N[C@@H]1c1ccc(F)cc1
Potency [2]: inactive

CC/C(=C(/c1ccc(/C=C/C(=O)O)cc1)c1ccc2[nH]ncc2c1)c1ccc(F)cc1Cl
Potency [2]: inactive

COc1cccc(OCCCN)c1-c1cc(Nc2cnc(C#N)cn2)n[nH]1
Potency [2]: inactive

COc1ccccc1C(=O)Nc1cc2c(cc1N1CCNC[C@H]1C)n(C)c(=O)n2C
Potency [2]: inactive

CC[C@@H]1[C@H](F)C(=O)N[C@@H]1COc1nccc2cc(C(N)=O)c(OC)cc12
Potency [2]: inactive

CNc1ncc2cc(-c3cc(NC(=O)NCCC(C)(C)C)c(F)cc3C)c(C)nc2n1
Potency [2]: inactive

N[C@@H](CCC(=O)O)C(=O)N[C@@H](Cc1c[nH]c2ccccc12)C(=O)O (H-Glu-Trp-OH)
Potency [2]: inactive
Potency [4]: inactive

CC(C)(CNC(=O)c1cccc(-c2noc(C(F)(F)F)n2)c1)c1coc(-c2ccccc2)n1
Potency [2]: inactive
activity change, negative = inhibition [4]: -6.95%

O=C1CC(c2c[nH]c3ccc(F)cc23)C(=O)N1 (stereo unspecified)
Potency [2]: inactive
activity change, negative = inhibition [4]: 1.8%

CCS(=O)(=O)N1CCN(c2ccc(Nc3ncc(C(N)=O)c(NC4CC4)n3)cc2)CC1
Potency [2]: 25.1 µM (active)

O=C(NCC(=O)N1CCCC1)Nc1ccc2cnccc2c1
Potency [2]: inactive
activity change, negative = inhibition [4]: -15.6%

CC(=O)N1CCC(Nc2cc(C(=O)NC[C@H](O)CN3CCc4ccccc4C3)ncn2)CC1
Potency [2]: inactive
Potency [4]: inactive

C[C@@H](O)[C@@H]1NC(=O)[C@H](CCCCN)NC(=O)[C@@H](Cc2c[nH]c3ccccc23)NC(=O)[C@H](Cc2ccccc2)NC(=O)[C@@H](NC(=O)[C@H](N)Cc2ccccc2)CSSC[C@@H](C(=O)N[C@H](CO)[C@@H](C)O)NC1=O
Potency [2]: inactive
activity change, negative = inhibition [4]: -12.9% [at 27.1 µM]

CNC(=O)Cn1cc(-c2ccc3c(c2)C(F)CC32NC(=O)N(CC(=O)N(Cc3ccc(F)cc3)[C@@H](C)C(F)(F)F)C2=O)cn1 (stereo partly specified)
Potency [2]: inactive
activity change, negative = inhibition [4]: -19.9% and -7.29%

C=CCN1C[C@H](C(=O)N(CCCN(C)C)C(=O)NCC)CC2c3cccc4[nH]cc(c34)C[C@H]21 (stereo partly specified)
Potency [2]: inactive
activity change, negative = inhibition [4]: -15.3%

Cc1ccc2cc(-c3c(C)ccc(C(=O)c4c(-c5ccccc5)n(C)n(-c5ccccc5)c4=O)c3N)ccc2n1
Potency [2]: inactive

O=C(COCC(=O)N1CCN(C(c2ccccc2)c2ccccc2)CC1)Nc1ccc(Cl)cc1C(=O)O
Potency [2]: inactive
activity change, negative = inhibition [4]: -0.414%

O=C(O)c1ccc(CN2CCC(CN[C@@H]3C[C@H]3c3ccccc3)CC2)cc1
Potency [2]: inactive
Potency [4]: inactive

COc1cc2c(NC3CCN(C)CC3)nc(N3CCCN(C)CC3)nc2cc1OCCCN(C)C
Potency [2]: inactive
activity change, negative = inhibition [4]: -3.44%
